Consider 14 compounds from PubChem BioAssay (NCI).

Holding throughout (assay): NCI-60 one-dose screen, 48 h (100 = growth as untreated, 0 = no growth, -100 = all killed)
Settings in all cases: 10 µM unless noted

The test system of assay [1] is DU-145 prostate.
Assay [2] concerns K-562 leukemia.
For assay [3], the system named is MALME-3M melanoma.
Assay [4] deals with MDA-MB-231 breast.
Assay [5] concerns RXF 393 renal.
Assay [6] has as its system SF-268 CNS.
Assay [7] has as its system SF-295 CNS.
The test system of assay [8] is SF-539 CNS.
Assay [9] relates to UACC-257 melanoma.
Assay [10] has as its system M14 melanoma.

About 83,000 compounds went through this panel and 20% of them were active in at least one assay; those are over-represented in the sample as a whole.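 Results are percent growth after 48 hours of single-concentration exposure. 100 means growth as in untreated cells, lower positive values show inhibition; negative values down to -100 show cell death.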 Values without a mark were called inactive. Calls of active or inactive are those of the source. Rule for the calls: active = growth percent below 10; inactive = the rest.

As for `Cc1ncc(C(=O)Nc2ccc(CN3CCN(C)CC3)c(C(F)(F)F)c2)cc1C#Cc1c(N)ncc2ccc(F)cc12`, the growth in assay [1] is -88.6% (active); in assay [2], -57.1% (active); in assay [3], -79.6% (active); in assay [4], -88.9% (active); in assay [5], -88.1% (active); in [6], 20%. Further, the growth in assay [7] is 42%; in assay [8] it was -93.6% (active); in assay [9] it was -18.6% (active); in assay [10], -74.9% (active).
Take `CCC(C)[C@H](NC(=O)Nc1cc(C(F)(F)F)cc(C(F)(F)F)c1)C(=O)N[C@@H](Cc1cn(C)cn1)C(=O)OC` (stereo not given in full): the growth in assay [1] was -96.4% [100 µM] (active); in [2], -68.3% [100 µM] (active); in assay [3], -86.5% [100 µM] (active); in assay [4] it was -96.3% [100 µM] (active); in assay [5] it was -86.6% [100 µM] (active); in assay [6], -87.9% [100 µM] (active). In addition, the growth is -93.3% [100 µM] (active) in assay [7], -96% [100 µM] (active) in assay [8], -97.5% [100 µM] (active) in assay [9] and -89.7% [100 µM] (active) in assay [10].
Regarding `CC/C(=N\Nc1nc2ccccc2n1C)c1ccccn1`, the growth in assay [1] is 11.8%; in assay [2] it was 8.28% (active); in assay [3], 9.46% (active); in [4], 20.8%; in [5], 2.73% (active); in assay [6] it was 3.39% (active). Moreover, the growth in assay [7] is -19.8% (active); in assay [8], -6.18% (active); in assay [9], -0.857% (active); in [10], -19% (active).
Turning to `Nc1ccc(N=Nc2ccccc2)c2cc(S(=O)(=O)O)ccc12`, the growth in [1] is 110%; in [2], 104%; in [3], 107%; in [4] it was 109%; in assay [5], 97.2%; in assay [6], 98.8%. The growth in assay [7] is 103%; in assay [8], 101%; in [9], 97%; in assay [10], 103%.
Turning to `NNC(=O)CNc1ccc2ccccc2c1`, the growth in [1] was 95.8%; in assay [2], 86.8%; in [3], 98.9%; in [4] it was 104%; in assay [5] it was -7.3% (active); in assay [6] it was 120%. Moreover, the growth was 118% in assay [7], 95.4% in assay [8], 105% in assay [9] and -100% (active) in assay [10].
With `CCCCCc1ccnc(CC(=O)c2ccc(OC)cc2)c1`, the growth in assay [1] was 105%; in [2] it was 68.1%; in assay [3], 90.3%; in assay [4], 98%; in [5] it was 106%; in [6] it was 98.7%. Also, the growth is 97.4% in assay [7], 97.2% in assay [8], 90.9% in [9] and 99.2% in assay [10].
For `N=C(N)c1ccc(-c2ccc(-c3ccc(F)cc3)s2)cc1`, the growth in [1] is -92.9% (active); in [2], -62.9% (active); in assay [3] it was -75.6% (active); in [4], -86.8% (active); in assay [5] it was -98.4% (active); in [6], -79.9% (active). Also, the growth in assay [7] was -94.1% (active); in assay [8], -95.4% (active); in assay [9], -79.5% (active); in [10] it was -83.1% (active).
Take `Nc1ccc(S(=O)(=O)Nc2cc(F)cc(F)c2)cc1`: the growth in assay [1] is 94.5%; in [2], 71.9%; in assay [3] it was 131%; in assay [4], 90.9%; in [5], 20.1%; in assay [6], 130%. For the same compound, the growth is 103% in assay [7], 85.6% in [8], 95.5% in [9] and 91.1% in assay [10].
On to `COc1ccc(C(O)(c2ccccc2)C(C(=O)O)c2ccccc2)cc1` (stereo not given), for which the growth in assay [1] was 118%; in assay [2] it was 101%; in assay [3], 107%; in assay [4] it was 103%; in assay [5], 121%; in [6], 107%. Besides, the growth is 118% in assay [7], 92.7% in assay [8], 127% in [9] and 103% in [10].
Regarding `CNCCCNCCCCNCCCN1C(=O)c2ccc3c4c(ccc(c24)C1=O)C(=O)N(CCCNCc1ccccc1OC)C3=O`, the growth in [1] is 29.1%; in assay [2] it was 20.2%; in assay [3], -26.1% (active); in [4], 47.3%; in assay [5] it was 20.1%; in assay [6], 17.7%. For the same compound, the growth in assay [7] is 22.1%; in assay [8], 21.7%; in assay [9] it was 29.2%; in assay [10] it was 24%.
In the case of `N#CCCCCCCCCCCC#N`, the growth in assay [1] is 106%; in assay [2], 103%; in assay [3], 139%; in assay [4] it was 105%; in [5] it was 113%; in [6] it was 109%. The growth in assay [7] was 92%; in assay [8] it was 108%; in assay [9], 87.7%; in [10], 103%.
For the compound `CCCC(=O)Nc1ccccc1C(=O)O`, the growth was 97.6% in assay [1]; 104% in assay [2]; 106% in assay [3]; 123% in assay [4]; 93.7% in assay [5]; 92.4% in assay [6]. Further, the growth in assay [7] is 93.9%; in assay [8], 102%; in assay [9] it was 85.2%; in assay [10], 98.6%.
Consider `COc1ccc2c(N)ncc(C#Cc3cc(C(=O)Nc4ccc(CN5CCN(C)CC5)c(C(F)(F)F)c4)cnc3C)c2c1`, for which the growth in assay [1] is -89.2% (active); in assay [2] it was -63.4% (active); in assay [3], -81.9% (active); in [4], -85% (active); in assay [5], -73.4% (active); in assay [6], 6.51% (active). For the same compound, the growth in assay [7] is 63%; in assay [8], -93.4% (active); in assay [9], 27.4%; in [10], -78.1% (active).
Take `C/C(=N\Nc1ccc(Cl)cn1)c1ccccn1`: the growth was 18.2% in assay [1]; 5.63% (active) in [2]; 2.78% (active) in assay [3]; 31% in [4]; 19.4% in assay [5]; 11.9% in assay [6]. For the same compound, the growth in [7] is -1.75% (active); in assay [8], -14% (active); in assay [9], -11.4% (active); in assay [10], 2.33% (active).
